Screening data (PubChem BioAssay)
Rce1 inh – inhibitors of yeast Ras-converting enzyme. yeast membranes, quenched prenylated peptide cleavage fluorescence. 0.27% of 290,000 active. calls only. Q03530;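 active means fall in fluorescence gain of 50% or more versus controls, with final raw signal at or below 3038400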
Target sequence (Q03530 whole entry, looked up): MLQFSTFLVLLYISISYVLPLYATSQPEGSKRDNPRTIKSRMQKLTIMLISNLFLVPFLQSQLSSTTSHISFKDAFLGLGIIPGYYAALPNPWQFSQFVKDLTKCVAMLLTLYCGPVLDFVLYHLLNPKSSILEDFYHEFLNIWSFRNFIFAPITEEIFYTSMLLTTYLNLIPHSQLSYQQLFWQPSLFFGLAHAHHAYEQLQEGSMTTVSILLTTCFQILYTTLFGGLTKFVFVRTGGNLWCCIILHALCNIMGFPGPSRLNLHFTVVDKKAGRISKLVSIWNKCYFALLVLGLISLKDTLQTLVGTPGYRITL
TMEM16A act – activates or potentiates the mouse TMEM16A chloride channel | HEK293 TMEM16A/YFP-H148Q/I152L, iodide quench fluorescence; hits give low values | B-score at 10 µM | 0.3% of 340,000 active | AID 623877;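 active means fluorescence-ratio B-score plate-corrected deviation score at least 3 library SD below zero, with starting fluorescence score within 5 deviations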;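 further: channel opened by trigger with iodide after compound preincubation; score built on the fluorescence ratio of max minus min over baseline; more negative score means more quench and so TMEM16A activation or potentiation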
CHT PAM – allosteric activators of human choline transporter CHT; CHT-expressing cells, membrane potential dye, choline EC20; hits give high values; LV-AA mutant CHT in HEK293 cells; B-score at 10 µM; 0.49% of 310,000 active;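 active means initial fluorescence not abnormally high and integrated response B-score, plate-corrected, over 3 SD above library mean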
ANO1 block – blocks the mouse calcium-activated chloride channel TMEM16A; Q8BHY3; HEK293 TMEM16A/YFP iodide influx fluorescence, ionomycin; normalized B-score (activity score, 25-100; higher = stronger inhibition) at 10 µM; 1.2% of 310,000 active;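 active means ratio plate-corrected score three or more library SD toward inhibition, starting fluorescence score within five deviations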;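 further: score derived from kinetic fluorescence span divided by baseline fluorescence per well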
Kir21 block – Kir2.1 (mouse) channel inhibition; P35561; HEK293-Kir2.1, FluxOR thallium flux fluorescence; hits give low values; B-score at 10 µM; 0.85% of 310,000 active; AID 1672;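 active means fluorescence ratio B-score at or below minus 3 SD of library scores, with starting-brightness B-score within 2 SD, cut at about -4.2 in these data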;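 further: channel flux triggered by added potassium and thallium sulfate stimulus; B-score of peak minus minimum fluorescence over baseline after thallium stimulus; more negative B-score means stronger Kir2.1 block with less thallium influx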
CHT inh – human CHT choline transport inhibition; B-score at 10 µM; 0.86% of 310,000 active; CHT-expressing cells, membrane potential dye, choline response; hits give low values;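 active means B-score over 3 SD under the library average, and starting fluorescence ratio not unusually high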;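 further: choline stimulus applied at its EC90 after an EC20 pre-addition; B-score computed on integrated fluorescence ratio after choline addition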
CHT inh conf – confirmation of human choline transporter CHT inhibitors; AID 493221; shares compounds with CHT inh; 70% of 2,400 active; CHT activity remaining % of control (hits give low values), % at 10 µM; CHT-expressing cells, choline membrane potential dye; LV-to-AA substituted CHT, HEK293 cells;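 active means choline transporter activity left, mean of duplicates at 10 µM, below buffer-only control mean minus 3 SD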;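 further: depolarization triggered by choline at its EC90 following an EC20 pre-addition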
HEK293 CHT ctr – activity in parental HEK293 cells lacking CHT; shares compounds with CHT inh; membrane potential dye, choline response; active = decrease or increase beyond buffer ±3SD; membrane potential ratio readout (active if shifted either direction beyond buffer ±3SD; no single direction) at 10 µM; 4% of 2,400 active;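 further: parental cells lack the transporter so any hit is non-specific; ratio is peak minus trough fluorescence over baseline after EC90 choline challenge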
Each line names hits and unclear results; the compound was inactive in the other large screens (follow-up assays come after a bar, where shown). The list is not random: actives were taken first. Their share in the collection is about 3.2%.

COc1ccc(OC)c(CN2CCN(c3ccc(S(=O)(=O)N4CCCC4)cn3)CC2)c1	none (no result: Rce1 inh, CHT PAM, ANO1 block, Kir21 block, CHT inh)
COc1ccc(C/C(O)=C(\C#N)c2nc3ccccc3s2)cc1	ANO1 block 100, CHT inh -4.96 | CHT inh conf 55.0% | HEK293 CHT ctr inactive
CC1C(=O)N(c2ccc(S(=O)(=O)N(C)C)cc2)C1(/C=C/c1ccccc1)C(=O)NC1CCCC1 (configuration not stated)	CHT inh -6.76 | CHT inh conf inactive | HEK293 CHT ctr inactive
CC1=NN(c2cccc(Cl)c2)C(=O)C1	none | CHT inh conf inactive | HEK293 CHT ctr inactive
CCOc1ccc(/C=C2\SC(=S)N(NS(=O)(=O)c3ccc(C)cc3)C2=O)cc1OC	CHT inh -6.1 | CHT inh conf 60.0% | HEK293 CHT ctr inactive
COCCNC(=S)NNC(=O)c1ccc(-n2cnnn2)cc1	none
COc1ccc(Cc2noc(CN(C)CC(O)c3ccccc3)n2)cc1OC (configuration not stated)	CHT inh -5.66 | CHT inh conf inactive | HEK293 CHT ctr inactive
COc1ccc(-c2nnc(SCc3nnc(-c4cccs4)o3)n2CC2CCCO2)cc1 (configuration not stated)	none
O=[N+]([O-])c1ccc(O)c(/C=N/NC2=NS(=O)(=O)c3ccccc32)c1	CHT inh -5.6 | CHT inh conf 60% | HEK293 CHT ctr inactive
O=C(NCc1nc(-c2ccccc2)cs1)c1ccccc1	CHT inh -6.52 | CHT inh conf 71.3% | HEK293 CHT ctr inactive
Cc1ccccc1OCCn1c(C)nc2ccccc21	CHT inh -5.18 | CHT inh conf inactive | HEK293 CHT ctr inactive
CCOC(=O)CC(=O)CSc1ncnc2c1nnn2-c1ccccc1	none
CC(C)Oc1nnnn1-c1ccccc1	none
COc1ccc(CCC(=O)Nc2ccc(Cl)c(S(=O)(=O)N3CCCC3)c2)cc1	none
CCCc1cc(O)c2c(C)cc(=O)oc2c1	CHT inh -7.56 | CHT inh conf 48.0% | HEK293 CHT ctr inactive
O=c1c2ccccc2[nH]c(=S)n1CCN1CCCC1	CHT inh -6.97 | CHT inh conf 21.3% | HEK293 CHT ctr inactive
CCN1C(=O)/C(=C/C2=Cc3ccccc3OC2C)SC1=S (configuration not stated)	none
O=C1CCC([N+](=O)[O-])C(c2ccc3c(c2)OCO3)N1 (configuration not stated)	CHT inh -11.6 | CHT inh conf inactive | HEK293 CHT ctr inactive
Cc1ccc2c(c1)C(c1ccccc1)N(C(=O)c1ccccc1[N+](=O)[O-])CC(=O)N2 (configuration not stated)	none
CC(C)OC(=O)Cc1nc2sc(-c3ccccc3)cc2c(=O)[nH]1	none
CC(C)COc1nc2ccccc2nc1N1CCN(C)CC1	CHT inh -5.99 | CHT inh conf 41.1% | HEK293 CHT ctr inactive
CCN(CC(=O)Nc1c(F)cccc1F)C(=O)CCNC(=O)c1ccc([N+](=O)[O-])cc1	none
Cc1ccc(C)c(Nc2cc(C)nc3ccccc23)c1	none
O/N=C/c1ccnc(SCc2ccccc2)n1	CHT inh -5.1 | CHT inh conf 59% | HEK293 CHT ctr inactive
CCOC(=O)c1c(C)n(CCNC(C)=O)c2ccc(OC)cc12	none
COc1ccc(CCNC(=O)c2cccc(S(=O)(=O)NC(C)c3ccccc3)c2)cc1 (configuration not stated)	none (no result: Rce1 inh, CHT PAM, ANO1 block, Kir21 block, CHT inh)
COc1ccc(NC(=O)C2CCN(S(=O)(=O)c3ccc4c(c3)NC(=O)C(C)S4)CC2)cc1 (configuration not stated)	none
Cc1ccc(-n2c(C)cc(C(=O)COC(=O)C3=NNC(=O)CC3)c2C)cc1	CHT inh -6.5 | CHT inh conf 18% | HEK293 CHT ctr -12
O=C(NCc1cccnc1)c1ccc(COc2ccccc2Cl)o1	CHT inh -5.36 | CHT inh conf 58.3% | HEK293 CHT ctr inactive
